# Source: the OligoGym collection
# Target: ACCN2
# Assay: pooled miR-30 sensor sort-seq; sequence = guide strand
# Details: shRNA
# Also: reference of the scale not given here.
row,Sequence,sensor-assay potency score (higher = more potent)
1,TTGAACGTGTAGCACTTTCCAT,-0.501
2,TAGTACTGCACACGCTCCGTGC,-0.962
3,TTTTCCTCGTCGGCACAGCTTG,-1.19
4,TTCAATGGTCTCATAGTTGAGG,-0.393
5,TGTAGCACTTTCCATAGCGTGT,-0.609
6,TCGGTCGTAGAACTCACGCATG,-0.983
7,TATAGCAATATAGAGTCTGTAT,-0.0507
8,TTTGACGTCGTCCAGGCTGAGG,-1.49
9,TTGCACAGCGTGACAGCAGGGA,0.305
10,TAGCACTTTCCATAGCGTGTGA,-0.16
11,TCGTTGAGGTTGCACAGCGTGA,-1.57
12,TTTGTTGAACTTCTTGGCCAGG,-0.861

# Target: ACCN3
# Assay: as above
# Details: shRNA
row,Sequence,sensor-assay potency score (higher = more potent)
1,TTCGGCAGCCGCACTTCCGAGC,-1.09
2,TAGTAGTGGTGAGCAGCTCTGC,-0.938
3,TTGCACAGGGTGACAGCCGGGA,-0.486
4,TATCCCAGGACCTTGTCTCGGA,-0.411
5,TTGTCTCGGAACACCTCACAGA,-0.903
6,TAAATGTGTAGCACTTTCCCAT,-0.325
7,TGTAGTAGCGCACCCTCTCAGC,-1.06
8,TAGCACTTTCCCATCCGGGTGA,0.401
9,TTTCTCGCTCATCCAGGGCAGT,-1.12
10,TGTAGCACTTTCCCATCCGGGT,-0.708

# Target: ACOT1
# Assay: as above
# Details: shRNA
row,Sequence,sensor-assay potency score (higher = more potent)
1,AGCTCTTCTGGTCAGGTCCTTC,-1.49
2,TCGCACGTCGCGCTTCACCAGC,-1.56
3,TTGTAGCGTAAGGTTCCCCCAA,-1.03
4,TTTTACCTCAGGATGACTGAGC,-0.46
5,ATCTTTGGTCACCTTGATGCGA,-0.779
6,TTCATAGTTATAGTAAGCCAGA,-1.24
7,TAGCGCTCGTGCCGCACCCGGC,-1.32
8,TACCTCAGGATGACTGAGCAAG,-0.802
9,AACATGTCCACAATGCCAGGAA,-0.319
10,AGTTGTGGTCATCCTGACCTAC,-1.25
11,TGAGCAAGTAGTTCACAGCTTC,-0.12
12,ATTCGCACCGGTTCGTCCCAGC,-0.912

# Target: ACOT6
# Assay: as above
# Details: shRNA
row,Sequence,sensor-assay potency score (higher = more potent)
1,TTTAGGAATAATCATATCCTTG,-0.802
2,AATACTAGGACCTTTCACCTTT,0.28
3,TTGGTGATTGTGTTCCTCCAGT,-0.204
4,TATCCTTGTAATGTAGAGGAGC,-0.764
5,TTAGGAATAATCATATCCTTGT,0.922
6,TTGATAAGTACAGTGGCTGTGA,0.402
